Laboratory results from PubChem BioAssay (NCATS).
Inconclusive results are not listed. Activity calls are given as the source filed them. Calls follow the shape of the dose curve; as a rule, active = well fitted cell-killing curve with a large enough effect; inconclusive = small, poorly fitted or top-dose-only effect, or effect the other way; inactive = no such curve, though single readings can be large or run the other way.

Assay: Quantitative High-Throughput drug screen in 47 multiple myeloma cell lines against the NCATS MIPE library collection: KMS34_JCRB cell viability assay (AID 1918985); also: nearly all actives have a fitted effect of over 40% in size
Details: KMS34 myeloma viability, CellTiter-Glo ATP luminescence, 48 h; series mostly up to 45.8 µM
Text: PI: Beverly A. Mock Ph.D.
Laboratory of Cancer Biology and Genetics,
Center for Cancer Research, National Cancer Institute,
National Institute of Health, Bethesda, Maryland
Drug resistance and disease progression are common in multiple myeloma (MM) patients, underscoring the need for new therapeutic combinations. […] We hypothesized that effective combinations would reduce MYC expression and enhance p16 activity. […] These preclinical data identify potentially useful drug combinations for evaluation in drug-resistant MM and reveal potential mechanisms of combined drug sensitivity.
Described herein is the primary MIPE qHTS used to cherrypick compounds. Validated compounds were then further tested for potential synergistic activiy.
[1] Peat TJ, Gaikwad SM, Dubois W, Gyabaah-Kessie N, Zhang S, Gorjifard S, Phyo Z, Andres M, Hughitt VK, Simpson RM, Miller MA, Girvin AT, Taylor A, Williams D, D'Antonio N, Zhang Y, Rajagopalan A, Flietner E, Wilson K, Zhang X, Shinn P, Klumpp-Thomas C, McKnight C, Itkin Z, Chen L, Kazandijian D, Zhang J, Michalowski AM, Simmons JK, Keats J, Thomas CJ, Mock BA. Drug combinations identified by high-throughput screening promote cell cycle transition and upregulate Smad pathways in myeloma. Cancer Lett. 2023 Aug 1;568:216284. doi: 10.1016/j.canlet.2023.216284. Epub 2023 Jun 24. PMID: 37356470; PMCID: PMC10408729.
SEQUENCE No. (e.g., 1, 2, 3, etc.); […] (e.g., Cells, Incubation, Reagent, etc.); VALUE and DESCRIPTION.
1; Cells; 5 uL; white, solid bottom 1536-well Greiner assay plate.
2; Compounds; 23 nL; Kalypsis pin tool (Wako USA) equipped with a 1536-well pin head to transfer to the assay plates.
3; Incubation; 48 hours; 37C incubation.
4; Reagent;5uL; CellTiter Glo (Promega).
5; Detector; 425V; Luminescence; Viewlux PerkinElmer.
NOTES (numbers refer to Sequence numbers above)
1. The cell-based screening methods employed in this study were like those previously published. Briefly, the corresponding myeloma cell lines were screened in 1,536-well plates with 500 cells, 5-uL per well for inhibition of cell viability (assessed by measuring ATP levels with CellTiterGlo).
2. NCATS MIPE 4.0 library of approved and investigational drugs were added using the Kalypsis pin tool. Wells treated with DMSO only for 100% viability and media only for 0% viability were used as controls.
3. The assay plates were covered and incubated for 48 hours in a 37C, 5% CO2 incubator with controlled humidity.
4. After 48 hours, CellTilter-GloTM luminescent substrate mix (Promega) reagent was added to the assay plate and plates we incubated for 5 min at room temperature.
5. Signal was measured as median relative luminescence units on a ViewLux (PerkinElmer) multiplate reader.
[1] Heske CM, Davis MI, Baumgart JT, Wilson K, Gormally MV, Chen L, Zhang X, Ceribelli M, Duveau DY, Guha R, Ferrer M, Arnaldez FI, Ji J, Tran HL, Zhang Y, Mendoza A, Helman LJ, Thomas CJ. Matrix Screen Identifies Synergistic Combination of PARP Inhibitors and Nicotinamide Phosphoribosyltransferase (NAMPT) Inhibitors in Ewing Sarcoma. Clin Cancer Res. 2017 Dec 1;23(23):7301-7311. doi: 10.1158/1078-0432.CCR-17-1121. Epub 2017 Sep 12. PMID: 28899971; PMCID: PMC6636827.
Potency is read from the fitted curve at half-maximal effect.

| Structure (SMILES) | Potency |
| --- | --- |
| COc1ccc(-n2nc(C(N)=O)c3c2C(=O)N(c2ccc(N4CCCCC4=O)cc2)CC3)cc1 | inactive |
| COc1cccc2c(NCc3ccccc3)nc(-n3c(N)nc4ccccc43)nc12 | 6620 nM (active) |
| O=c1[nH]c(=O)n(C2CCCO2)cc1F (stereo not given) | inactive |
| CCn1cc(-c2ccnc3[nH]c(-c4cccc(CN(C)C)c4)cc23)c(-c2ccc(NC(=O)N(C)C)cc2)n1 | 10500 nM (active) |
| CN(c1ncccc1CNc1nc(Nc2ccc3c(c2)CC(=O)N3)ncc1C(F)(F)F)S(C)(=O)=O | 8330 nM (active) |
| CNC(=O)c1cc(Oc2ccc(NC(=O)Nc3cc(C(C)(C)C)nn3-c3ccc4ncccc4c3)c(F)c2)ccn1 | 7430 nM (active) |
| CC(C)Nc1cc(C(F)(F)F)cc2nc(NC(=O)c3cccnc3)nn12 | inactive |
| CN1CCC(CNc2ccc3ncc(-c4cccc(OC(F)(F)F)c4)n3n2)CC1 | 20900 nM (active) |
| Nc1ccccc1NC(=O)c1ccc(CNc2nccc(-c3cccnc3)n2)cc1 | 935 nM (active) |
| Cn1c2ccccc2c2c3c(c4c5ccccc5n(CCC#N)c4c21)CNC3=O | 3720 nM (active) |
| CC1(O)CC(c2nc(-c3ccc4ccc(-c5ccccc5)nc4c3)c3c(N)nccn23)C1 (stereo not given) | 590 nM (active) |
| N#CCNC(=O)c1ccc(-c2ccnc(Nc3ccc(N4CCOCC4)cc3)n2)cc1 | 4690 nM (active) |
| C=CC(=O)Nc1cc2c(Nc3ccc(F)c(Cl)c3)ncnc2cc1C#CC(C)(C)N1CCN(C)CC1 | 5260 nM (active) |
| CC(C)(C)c1cc(C(C)(C)C)c(NC(=O)c2c[nH]c3ccccc3c2=O)cc1O | inactive |
| Cc1nc(Nc2n[nH]c3c2CN(C(=O)N[C@H](CN(C)C)c2ccccc2)C3(C)C)c2sccc2n1 | 469 nM (active) |
| O=C(c1ccc(Nc2nccc(-c3cc4ccccc4s3)n2)cc1)N1CCC(N2CCCC2)CC1 | 11800 nM (active) |
| CNc1nccc(-c2cccnc2Oc2cc(C(=O)Nc3cccc(C(F)(F)F)c3)ccc2C)n1 | 14800 nM (active) |
| O=C(O)CCCc1c[nH]c2ccccc12 | inactive |
| CCC1=C[C@@H]2CN(C1)Cc1c([nH]c3ccccc13)[C@@](C(=O)OC)(c1cc3c(cc1OC)N(C)[C@@H]1[C@@](O)(C(=O)OC)[C@H](OC(C)=O)[C@]4(CC)C=CCN5CC[C@]31[C@@H]54)C2 | 16.6 nM (active) |
| C=C1C(=CC=C2CCC[C@]3(C)[C@@H]([C@H](C)C=C[C@H](C)C(C)C)CC[C@@H]23)C[C@@H](O)C[C@@H]1O | 3320 nM (active) |

| Structure (SMILES) | Potency |
| --- | --- |
| CC1(C)CC(=O)c2c(C(F)(F)F)nn(-c3ccc(C(N)=O)c(NC4CCC(OC(=O)CN)CC4)c3)c2C1 (stereo not given) | 166 nM (active) |
| COc1cc2c(Oc3ccc(-c4cnc(Nc5ccc(F)cc5)n(C)c4=O)cc3F)ccnc2cc1OCCCN1CCOCC1 | 18700 nM (active) |
| Cc1cc(Nc2cc(N3CCN(C)CC3)nc(Sc3ccc(NC(=O)C4CC4)cc3)n2)n[nH]1 | 14800 nM (active) |
| CC1COC2(CCN(c3nc(=O)c4cc(C(F)(F)F)cc([N+](=O)[O-])c4s3)CC2)O1 (stereo not given) | inactive |
| CC(C)(C)c1cnc(CSc2cnc(NC(=O)C3CCNCC3)s2)o1 | 296 nM (active) |
| Nc1cccc(-c2cc3c(Oc4cccc(O)c4)ncnc3[nH]2)c1 | 18700 nM (active) |
| CC(C)(O)CCc1ccc(OCc2cc(-c3cccc(OC(F)F)c3)c3ncccc3c2)cc1 | inactive |
| COC(=O)Nc1ccc(-c2nc(N3CCOCC3)c3cnn(C4CCN(Cc5cccnc5)CC4)c3n2)cc1 | 59 nM (active) |
| CC[C@H]1CN2CCc3cc(OC)c(OC)cc3[C@H]2C[C@@H]1C[C@@H]1NCCc2cc(OC)c(OC)cc21 | 132 nM (active) |
| O=C(Nc1nc2cccc(-c3ccc(CN4CCS(=O)(=O)CC4)cc3)n2n1)C1CC1 | 8330 nM (active) |
| Nc1cc(C(F)(F)F)c(-c2cc(N3CCOCC3)nc(N3CCOCC3)n2)cn1 | 833 nM (active) |
| Nc1nc(-c2nn(Cc3ccccc3F)c3ncccc23)nc(N)c1N1CCOCC1 | inactive |
| CNC(=O)CN1CCC(Oc2cc3c(Nc4cccc(Cl)c4F)ncnc3cc2OC)CC1 | 37.2 nM (active) |
| Nc1nccc(Oc2ccc(NC(=O)c3c[nH]cc(-c4ccc(F)cc4)c3=O)cc2F)c1Cl | 18700 nM (active) |
| Cc1c(CN2CCN(S(C)(=O)=O)CC2)sc2c(N3CCOCC3)nc(-c3cnc(N)nc3)nc12 | 37.2 nM (active) |
| COc1cc2c(cc1-c1c(C)noc1C)ncc1[nH]c(=O)n([C@H](C)c3ccccn3)c12 | 469 nM (active) |
| CC(C)c1nn(-c2c(Cl)cccc2Cl)c2nc(Cc3ccc(OCCO)cc3)[nH]c(=O)c12 | 118 nM (active) |
| C[C@@]12O[C@@H](C[C@]1(O)CO)n1c3ccccc3c3c4c(c5c6ccccc6n2c5c31)CNC4=O | 526 nM (active) |
| CN1CC[C@@H](c2c(O)cc(O)c3c(=O)cc(-c4ccccc4Cl)oc23)[C@@H](O)C1 | 74.3 nM (active) |
| CC(C)c1cnn2c(NCc3ccccc3)cc(N[C@@H](CO)[C@H](O)CO)nc12 | 662 nM (active) |
